HCMV inh – human cytomegalovirus inhibition; HFF cells, HCMV-luciferase reporter, 72 h; stronger effect = lower value; activity change, negative = inhibition, % at 57.5 µM; hit rate 4.5% among 410,000; AID 1259415; in the data active = activity change below about -60%; inconclusive = no clear call, values can overlap the other calls; inactive = above about -39%
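After 16 h attachment at 37C, HFF cells received test compound and HCMV-luciferase (1 PFU/cell); reporter luminescence read 72 h later, data normalized against buffer-only and known inhibitor Salinomycin.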
VACV mCherry inh – inhibitors of vaccinia virus infection (mCherry reporter signal) | Potency, µM (top dose mostly 36.5 µM), inactives show at the highest dose activity change, negative = inhibition, hits mostly inhibitors | Vaccinia virus mCherry reporter infection, fluorescence | AID 720579 | hit rate 0.63% among 310,000; calls by dose curve; tested in A549 cells; also: potency is read from the fitted curve at half-maximal effect; nearly all actives have a fitted effect of over 35% in size
MARV entry inh – inhibitors of Marburg virus binding or cell entry. Marburg virus pseudotyped entry inhibition, cell reporter. Potency, µM (highest dose often 37.8 µM), inactives show at the top dose activity change, negative = inhibition, hits mostly inhibitors. hit rate 1.8% among 300,000; calls by dose curve; tested in HEK293 cells; also: potency is read from the fitted curve at half-maximal effect
Vaccinia Venus – inhibitors of vaccinia virus (Venus reporter); hit rate 0.46% among 330,000; Potency, µM (highest dose often 36.5 µM), for the others: at the top dose activity change, negative = inhibition, most hits filed as inhibitors; Vaccinia virus Venus reporter expression, fluorescence; calls by dose curve; tested in A549 cells; also: potency is read from the fitted curve at half-maximal effect; nearly all actives have a fitted effect of over 30% in size
FMDV antiviral – foot and mouth disease virus antiviral activity; FMDV antiviral cell-based qHTS; Potency, µM (doses to about 57.9 µM), without a hit: at the top dose activity change, negative = inhibition, actives largely listed as inhibitors; hit rate 1.2% among 410,000; AID 1159524; calls by dose curve; tested in HEK293T cells; also: read-out not given here; potency is read from the fitted curve at half-maximal effect; nearly all actives have a fitted effect of over 45% in size
LASV entry inh – inhibitors of Lassa virus binding or cell entry | hit rate 1.2% among 300,000 | Lassa virus pseudotype entry inhibition, cell reporter | Potency, µM (top dose mostly 37.9 µM), without a hit: at the highest dose activity change, negative = inhibition, usual class: inhibitors | AID 540256; calls by dose curve; tested in HEK293 cells; also: potency is read from the fitted curve at half-maximal effect; nearly all actives have a fitted effect of over 50% in size
* = called active by the depositor; i = inactive; ? = inconclusive; nt = no result given; [ ] = another dose, or the depositor's remark. In the library only some 6.5% were active in any assay of this set; here they are far more common. % is scaled to controls: 0 for no effect and ±100 for the full control effect.

SMILES | HCMV inh | VACV mCherry inh | MARV entry inh | Vaccinia Venus | FMDV antiviral | LASV entry inh
Cc1cc(C)c(S(=O)(=O)Nc2ccc3c4c(cccc24)CC3)c(C)c1 | -99.9* | ? | ? | ? | 5.7% | 1µM*
COc1cc(-c2nc(C)cnc2C)cc2c1OCCN(C(=O)Cn1nc(-c3ccccc3)c3ccccc3c1=O)C2 | nt | -5.2% | nt | 6.3% | 2.6% | nt
CC1(C)C2CC=C(/C=N/NC(=S)Nc3cccnc3)C1C2 (stereo not given) | 8.3 | i | 16.5% | -10.3% | -17.1% | -6.6%
Cc1cccc(NC(=O)c2ccccc2NC(=O)CCC(=O)O)c1 | -79.4* | i | ? | -15.0% | 8.6% | -5.8%
CCOc1ccc(Nc2cc(C)nc(-n3nc(C)cc3C)n2)cc1 | -84.2* | ? | 0.251µM* | 15.8µM* | 20µM* | ?
Cc1nc(N=Nc2cc(S(=O)(=O)O)c3cc([N+](=O)[O-])cc(S(=O)(=O)O)c3c2)c(COP(=O)(O)O)c(C=O)c1O | nt | -2.1% | 19.9µM* | -11.2% | -23.5% | ?
CC(=O)C1=C(c2ccc(Cl)c(Cl)c2)N(C(C)=O)n2cnnc2S1 | -98.9* | ? | nt | -25.6%[7.34 µM] | ? | ?
Cc1nn(CC(=O)NCCCN2CCCC2=O)c(C)c1[N+](=O)[O-] | -37.1 | ? | 11.2µM* | -21.4% | -3.6% | ?
NNC(=O)c1cc2ccccc2cc1O | -74.0* | -21.9% | ? | -8.2% | 6.31µM* | 13.5%
O=S(=O)(c1ccc(-c2ccccc2)cc1)N1CCCCC1 | 17.4 | -9.4% | 5.2% | 2.5% | -6.5% | -13.7%
CCOc1cc(C2Nc3ccccc3C(=O)N2Cc2ccco2)ccc1OCc1ccccc1Cl (stereo not given) | nt | 17.8% | nt | -3.0% | nt | nt
Oc1ccccc1/C=N/Nc1nccnc1Cl | -100.3* | nt | ? | nt | 38.2% | 13µM*
CSCCC(C)N1CCC(Oc2ccc(C(=O)NCc3ccccn3)cc2)CC1 (stereo not given) | 14.2 | -6.9% | nt | 10.3% | -5.4% | nt
COC1(OC)N=C(N)C2(C#N)C(c3ccc(F)cc3)C12C#N (stereo not given) | -31.2 | i | -3.3% | -16.6% | -6.8% | 3.6%
CCOP(=O)(OCC)c1nc(-c2ccccc2Cl)oc1N1CCOCC1 | -2.8 | i | ? | -1.4% | -1.6% | 2.3%
COc1cccc(C(C)NC(=O)Nc2ccccc2Cl)c1 (stereo not given) | -64.2* | nt | -25.3% | nt | -12.9% | ?
O=C(C[C@H]1C(=O)N(c2ccc(Br)cc2)C[C@@H]1Cc1ccccc1)Nc1ccccc1 | 32.5 | -3.5% | nt | -16.4% | 0.0% | 4.99µM*
COCC1CCCCN1C(=O)C1CCN(c2nc(-c3ccccc3)nc3c2CCC3)CC1 (stereo not given) | ? | nt | nt | nt | -19.7% | nt
CCSC1(SCC)N=C(N)C2(C#N)C(c3ccc(F)cc3)C12C#N (stereo not given) | -107.1* | -14.8%[1.46 µM] | ? | -13.2% | 14.1µM* | ?
O=C(O)CCn1cc(C2CC(c3ccccc3)=NN2c2ccccc2)c(-c2ccccc2)n1 (stereo not given) | 53.0 | -14.3% | ? | -9.6% | -28.9% | -23.3%[46.1 µM]
C[C@@H]1CC[C@H]2C(=O)N(Cc3ccc(Cl)cc3)C[C@@H](O)CN2[C@@H]1c1ccc(Br)cc1 | nt | nt | -14.8%[14.2 µM] | nt | nt | nt
O=S(Cc1ccccc1)CC(O)(c1ccc(Cl)cc1)c1ccc(Cl)cc1 (stereo not given) | -91.6* | nt | ? | nt | 8.2% | -22.4%
O=c1[nH]c(-c2ccccn2)nc2ccccc12 | -106.4* | nt | ? | -17.2% | -14.7% | ?
CC(C)NC(=O)C1CCN(C(=O)c2cc3sccc3n2Cc2ccc(F)cc2)CC1 | nt | ? | 8.2µM* | ? | nt | ?

Compound activity from PubChem.
